PMC4336329 (PLoS ONE, 2015)
The whole screen tested about 310,000 compounds, of which about 14,000 (4.5%) showed an effect of 50% or more. The effect is printed as a negative number. The full list was thinned out, with strong results kept by preference.

Each compound was assayed against human ether-à-go-go-related gene (hERG) potassium channel (human, UniProt Q12809) (assay: primary screen, population patch clamp on CHO cells stably expressing hERG; higher = less effect of the substance).
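Further: peak tail current of the secondary pulse compared with the same well before compound.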

Chain of human ether-à-go-go-related gene (hERG) potassium channel (Q12809 whole entry, looked up): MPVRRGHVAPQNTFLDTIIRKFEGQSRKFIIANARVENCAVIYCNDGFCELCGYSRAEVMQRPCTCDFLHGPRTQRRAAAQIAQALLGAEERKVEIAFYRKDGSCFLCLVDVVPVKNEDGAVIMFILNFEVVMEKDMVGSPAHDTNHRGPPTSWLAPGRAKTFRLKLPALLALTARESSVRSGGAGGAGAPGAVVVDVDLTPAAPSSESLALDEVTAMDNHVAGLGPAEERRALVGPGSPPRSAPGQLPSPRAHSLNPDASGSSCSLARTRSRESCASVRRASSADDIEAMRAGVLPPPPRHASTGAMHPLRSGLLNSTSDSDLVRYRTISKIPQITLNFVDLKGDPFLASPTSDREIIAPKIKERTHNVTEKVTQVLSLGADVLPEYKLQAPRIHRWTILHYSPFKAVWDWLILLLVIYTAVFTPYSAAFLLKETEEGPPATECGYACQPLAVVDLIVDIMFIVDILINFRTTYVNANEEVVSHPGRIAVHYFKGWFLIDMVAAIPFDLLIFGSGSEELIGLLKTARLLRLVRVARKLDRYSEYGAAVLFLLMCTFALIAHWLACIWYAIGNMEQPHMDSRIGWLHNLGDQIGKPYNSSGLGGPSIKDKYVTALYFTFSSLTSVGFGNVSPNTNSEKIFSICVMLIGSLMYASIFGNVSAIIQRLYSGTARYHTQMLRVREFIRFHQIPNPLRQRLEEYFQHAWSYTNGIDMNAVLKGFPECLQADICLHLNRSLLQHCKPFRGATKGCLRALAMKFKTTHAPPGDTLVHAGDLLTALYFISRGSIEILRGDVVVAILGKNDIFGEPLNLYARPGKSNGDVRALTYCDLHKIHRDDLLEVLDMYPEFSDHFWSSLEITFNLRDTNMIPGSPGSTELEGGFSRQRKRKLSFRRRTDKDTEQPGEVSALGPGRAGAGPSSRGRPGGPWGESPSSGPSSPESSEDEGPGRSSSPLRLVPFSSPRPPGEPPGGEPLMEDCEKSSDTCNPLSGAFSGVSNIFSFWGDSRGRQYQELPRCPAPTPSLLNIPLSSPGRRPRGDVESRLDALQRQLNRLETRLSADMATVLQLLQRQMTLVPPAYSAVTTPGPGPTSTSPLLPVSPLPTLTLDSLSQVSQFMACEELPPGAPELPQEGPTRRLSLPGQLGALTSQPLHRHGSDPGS

Point of comparison: COc1ccc(N2CCN(S(=O)(=O)c3c(C)nc4sccn4c3=O)CC2)cc1, “hERG current change (%, negative = inhibition) at 10uM” value -9.86%. Against it:
- CCc1nnc(NC(=O)CSc2nc3[nH]c(=O)cc(O)c3s2)s1 — higher, -0.838%
- O=C(OCc1ccc([N+](=O)[O-])cc1)c1ccccn1 — lower, -28.2%
- Nn1c(SCc2c(F)cccc2F)nnc1-c1ccccn1 — higher, 2.69%
- CC1(C(=O)NCC2CCCO2)Oc2cccnc2NC1=O (stereo not shown) — higher, 5.86%
- CC(=O)Nc1c2c(nn1-c1ccccc1C)CS(=O)C2 (stereo not shown) — higher, 18.7%
- Cc1ccc(CS(=O)(=O)c2ccc(C(=O)N3CCN(c4ccccn4)CC3)cc2[N+](=O)[O-])cc1 — lower, -43.9%
- COc1ccccc1/C=C/C1=NC(=C\C=C/c2ccccc2)/C(=O)O1 — higher, 3.98%
- CC(/C=N/NC(=O)c1ccc(Cn2cc([N+](=O)[O-])cn2)o1)=C\c1ccccc1 — higher, -5.3%
- O=S(=O)(c1ccc(Br)cc1)N1CCn2c(nc3ccccc32)C1 — higher, -7.4%
- CCOc1cc(C(=O)OCC(=O)Nc2cc(C)on2)cc(OCC)c1OCC — higher, 2.29%
- Cc1ccc(NC(=O)CNC(=O)c2ccco2)cc1Cl — higher, 17%
- COc1ccc(OC)c(-c2csc(N(Cc3ccco3)C(=O)c3ccco3)n2)c1 — higher, 7.74%
- CCOc1ccccc1N1CC(C(=O)N(C)Cc2cccnc2)CC1=O (stereo not shown) — higher, 15%
- COc1ccc(N(C)C(=O)CCS(=O)(=O)c2cccc3nonc23)c(OC)c1 — higher, 1.11%
- CCCCCCCn1c(=N)n(CC(O)c2ccco2)c2ccccc21.Cl (stereo not shown) — lower, -86.9%
- Cl.N=c1n(CCN2CCCC2)c2ccccc2n1CC(O)c1ccco1 (stereo not shown) — lower, -34%
- Cl.Cn1c(=N)n(CC(O)c2ccco2)c2ccccc21 (stereo not shown) — higher, -9.79%
- CCN(CC)CCn1c(=N)n(CC(O)c2ccco2)c2ccccc21.Cl (stereo not shown) — lower, -73.2%
- CCCn1c(=N)n(CC(O)c2ccco2)c2ccccc21.Cl (stereo not shown) — lower, -43.8%
- Cl.N=c1n(CCN2CCCCC2)c2ccccc2n1CC(O)c1ccco1 (stereo not shown) — lower, -55.2%
- CC(=O)N1N=C(C)CC1c1ccc(OCc2ccccc2)cc1 (stereo not shown) — lower, -15.5%
- O=C(CN(CC(=O)N1CCOCC1)S(=O)(=O)c1ccc(Br)s1)N1CCOCC1 — higher, 12.8%
- CCOc1ccc(N(C(C)C(=O)NCc2ccco2)S(C)(=O)=O)cc1 (stereo not shown) — higher, -2.31%
- NC(=O)CC(NC(=O)c1cccc(Br)c1)c1ccc(N2CCN(c3ccc(F)cc3)CC2)c([N+](=O)[O-])c1 (stereo not shown) — higher, -2.08%
- O=C(CNS(=O)(=O)c1ccc(Br)s1)N1CCCC1 — higher, 22%
- COc1cccc(CCNC(=O)c2ccc(OC)c(OC3CCN(C(C)C)CC3)c2)c1 — lower, -57.4%
- COc1ccc(C(=O)NCCC2=CCCCC2)cc1OC — higher, -3.21%
- COc1ccccc1CCNC(=O)c1ccc(OC)c(OC2CCN(C(C)C)CC2)c1 — lower, -46.3%
- COc1cc(C(=O)NCCC2=CCCCC2)ccc1OC1CCN(C(C)=O)CC1 — higher, 2.98%
- COc1ccc(C(=O)NCCC2=CCCCC2)cc1OC1CCN(C(C)C)CC1 — lower, -78.1%
- COCCCNC(=O)c1ccc(OC)c(OC2CCN(C(C)C)CC2)c1 — higher, 10.3%
- CC1CN=C(NCc2ccc(F)cc2)S1 (stereo not shown) — higher, -8.5%
- CCOc1ccccc1C(=O)Nc1cc(C(=O)NCC(C)C)ccc1Cl — higher, 12%
- CCCc1ccc(Oc2c(-c3ccc(O)c(C)c3O)n[nH]c2C)cc1 — lower, -13.2%
- Cc1nc2sccn2c(=O)c1S(=O)(=O)N1CCN(c2ccccc2)CC1 — lower, -11.2%
- Cc1nc2sccn2c(=O)c1S(=O)(=O)N1CCN(c2ccc(F)cc2)CC1 — lower, -70.2%
- Cc1cc(NC(=O)Nc2ccc(OCc3ccccc3)cc2)n(C)n1 — higher, 23.8%
- COc1ccc(-n2c(Cc3cccn3C)nnc2SCC(=O)NCc2ccco2)cc1 — lower, -12.9%
- Cc1nc(SCc2c(Cl)cccc2Cl)nc(OC(=O)N(C)C)c1C — higher, -4.32%
- O=C(Cn1cnc2scc(-c3ccccc3)c2c1=O)NCc1ccco1 — lower, -24.9%
- CCc1ccc(-c2csc3ncn(CC(=O)NCc4ccco4)c(=O)c23)cc1 — higher, -4.39%
- O=C(Cn1cnc2scc(-c3cccc([N+](=O)[O-])c3)c2c1=O)NCc1ccco1 — lower, -54%
- CC(C)(C)c1ccc(COC(=O)CNC(=O)CNC(=O)Cc2ccccc2)cc1 — higher, -6.93%
- CCOP(=O)(CC(C(C)=O)C(O)c1ccccc1)OCC (stereo not shown) — higher, 11.3%
- CCOCCCNC(=O)c1cc2c(=O)n3ccccc3nc2s1 — higher, -7.05%
- O=C(NCc1ccncc1)c1cc(S(=O)(=O)N2CCOCC2)c(Cl)cc1Cl — lower, -13.3%
- COc1ccc(S(=O)(=O)N2CCCC2)cc1C(=O)O — higher, 30.4%
- COc1ccc(S(=O)(=O)N2CCCCCC2)cc1C(=O)NCCc1ccc(F)cc1 — lower, -31.4%
- CCCC(C)NC(=O)c1cc(S(=O)(=O)N2CCCCCC2)ccc1OC (stereo not shown) — lower, -54.4%
- COc1ccc(S(=O)(=O)N2CCCCCC2)cc1C(=O)NCc1ccc(C)cc1 — lower, -29.1%
- COc1ccc(S(=O)(=O)N2CCCCCC2)cc1C(=O)NCc1cccs1 — lower, -68.3%
- Cc1ccc(S(=O)(=O)N2CCCCC2)cc1C(=O)NCCc1ccccc1 — higher, 11.2%
- COc1ccc(S(=O)(=O)N2CCCCCC2)cc1C(=O)NCCc1ccccc1 — lower, -65.5%
- O=C(NCc1cccs1)c1cc(S(=O)(=O)N2CCCCC2)ccc1Cl — higher, 5.07%
- O=C(NCc1cccs1)c1cc(S(=O)(=O)N2CCOCC2)c(Cl)cc1Cl — lower, -81.6%
- O=C(NCC(c1cccs1)N1CCOCC1)c1cc(S(=O)(=O)N2CCOCC2)c(Cl)cc1Cl (stereo not shown) — higher, -9.54%
- COc1ccc(S(=O)(=O)N2CCCCCC2)cc1C(=O)N(C)Cc1cccs1 — lower, -40.5%
